High-throughput results: PubChem BioAssay, Broad Institute
Casp6 inh: caspase-6 (human) enzyme inhibition; P55212; purified caspase-6, Z-VEID-R110 cleavage fluorescence; inhibition, % at 12.5 µM; actives 0.53% (n = 350,000); AID 686996;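 active means mean inhibition across replicates at least about 35%, with every replicate also reaching that limit, limit read from the data; inconclusive means only one of the two criteria met; inactive means neither criterion met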
RAD52 inh: inhibitors of human RAD52 DNA annealing. P43351. recombinant RAD52 DNA annealing, FRET fluorescence. inhibition, % at 18.7 µM. actives 0.46% (n = 360,000);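 active means every replicate showing at least 50% inhibition; inconclusive means mean inhibition at least 50% but not in every replicate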
NSD2 HMT inh: inhibitors of human histone methyltransferase NSD2; O96028; NSD2 peptide methylation, AlphaScreen, 120 min; inhibition, % at 12.5 µM; actives 0.54% (n = 310,000); in the data active means inhibition above about 50%
N-glyco inh: N-linked glycosylation inhibition | AID 588692 | reporter increase, % at 12.5 µM | actives 0.23% (n = 360,000) | D54 ERlucT glycosylation luciferase reporter, 24 h; percent of 100 nM tunicamycin response;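 active means mean luciferase reporter signal, scaled so untreated is 0 and the glycosylation-blocking control 100, at or above a set limit in every replicate; inconclusive means mean reaches the limit but not every replicate does; inactive means mean below the limit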;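 further: luciferase carries N-glycosylation sites so blocking glycosylation raises the light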
RAD54 inh: RAD54 (human) branch migration inhibition; Q92698; RAD54 Holliday junction branch migration, FAM/BHQ fluorescence; actives 0.14% (n = 360,000); inhibition, % at 10.4 µM;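 active means mean normalized replicate activity at least 40 and at least half of replicates scoring 40 or more; inconclusive means only one of the two criteria met; inactive means mean below 40 and under half of replicates reaching 40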;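 further: inhibitors cause a drop in the FAM fluorescence signal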
Target sequence (Q92698 whole entry, looked up): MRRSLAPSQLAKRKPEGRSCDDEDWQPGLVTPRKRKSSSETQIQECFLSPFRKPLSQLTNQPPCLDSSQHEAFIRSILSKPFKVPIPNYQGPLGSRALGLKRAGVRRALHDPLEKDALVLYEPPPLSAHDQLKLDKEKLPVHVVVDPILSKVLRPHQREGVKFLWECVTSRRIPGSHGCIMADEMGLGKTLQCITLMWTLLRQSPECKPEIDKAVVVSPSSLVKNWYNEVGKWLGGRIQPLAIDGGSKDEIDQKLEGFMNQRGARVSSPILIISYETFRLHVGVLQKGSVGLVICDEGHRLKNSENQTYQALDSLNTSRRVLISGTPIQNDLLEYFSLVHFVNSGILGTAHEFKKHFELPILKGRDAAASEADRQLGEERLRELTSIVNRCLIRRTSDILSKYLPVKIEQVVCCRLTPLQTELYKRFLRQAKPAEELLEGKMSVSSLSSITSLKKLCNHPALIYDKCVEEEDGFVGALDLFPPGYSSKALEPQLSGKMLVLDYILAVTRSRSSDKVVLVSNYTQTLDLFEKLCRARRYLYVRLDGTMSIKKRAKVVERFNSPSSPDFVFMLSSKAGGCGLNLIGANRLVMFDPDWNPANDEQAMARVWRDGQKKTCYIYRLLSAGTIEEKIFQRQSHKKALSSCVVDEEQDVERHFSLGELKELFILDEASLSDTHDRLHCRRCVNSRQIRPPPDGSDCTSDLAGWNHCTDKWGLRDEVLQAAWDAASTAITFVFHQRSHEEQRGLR
Of the large screens only hits and unclear results are named; the others gave an inactive call; ! = a repeat was not active. A selection: hits, their analogues and other compounds. The true share with any hit is near 1.2%.

CCN(CC)C(=O)CSc1nc2ccccc2c(=O)n1CC	none (no result: Casp6 inh, RAD52 inh)
COc1ccccc1NS(=O)(=O)c1ccc(N/N=C/c2ccccc2OCC(=O)O)c([N+](=O)[O-])c1	none (no result: NSD2 HMT inh, RAD54 inh)
CC1COCC(C)N1C1=C(Cl)C(=O)c2ccccc2C1=O (stereo not given)	NSD2 HMT inh 107, N-glyco inh 34
CCOC(=O)c1c(C)oc2ccc(O)c(CN(C)C)c12	none (no result: Casp6 inh, RAD52 inh)
CN1C(=O)c2cc(NC(=O)Cc3cccs3)ccc2OC[C@H]2O[C@@H](CC(=O)NCCc3ccncc3)CC[C@@H]21	none (no result: NSD2 HMT inh, N-glyco inh)
O=C1C=CC(n2cc(F)c(=O)[nH]c2=O)O1 (stereo not given)	Casp6 inh 36.2
CCCCCCCCCc1conc1C(=O)/C=C/c1ccco1	Casp6 inh 67 (no result: NSD2 HMT inh, N-glyco inh, RAD54 inh)
O=C(Nc1cccc(F)c1)N1C[C@@H]2N[C@H](C1)C2c1ccc(-c2ccccc2F)cc1 (stereo not given in full)	RAD52 inh 64! (no result: NSD2 HMT inh, N-glyco inh, RAD54 inh)
O=C(Nc1cccc(F)c1)N1C[C@@H]2N[C@H](C1)C2c1ccc(-c2cccnc2)cc1 (stereo not given in full)	none (no result: NSD2 HMT inh, N-glyco inh, RAD54 inh)
CCOC(=O)C1=NS(=O)(=O)NC(C)=C1	Casp6 inh 35.5 (no result: NSD2 HMT inh)
C[C@H]1CN([C@@H](C)CO)C(=O)c2cc(NC(=O)CCCCCC(=O)Nc3ccccc3N)ccc2O[C@H]1CN(C)C(=O)Nc1ccc(F)cc1	none (no result: NSD2 HMT inh, N-glyco inh, RAD54 inh)
O=C(N[C@H]1CC[C@@H](CCNS(=O)(=O)c2ccc(Cl)cc2)O[C@H]1CO)c1ccccn1	none (no result: NSD2 HMT inh, N-glyco inh)
O=C(CCS(=O)(=O)c1ccc(Br)cc1)NCCC1=CCCCC1	Casp6 inh 66.3
O=C1Cc2cccc(=O)c(O)c2C(=O)O1	Casp6 inh 38.4
CC(C)NC(=O)N(C)C[C@H]1Oc2c(NS(=O)(=O)c3ccc(Cl)cc3)cccc2C(=O)N([C@H](C)CO)C[C@@H]1C	none (no result: NSD2 HMT inh, N-glyco inh)
CCOC(=O)c1c(C)c(C(=O)NCc2ccc(OC)cc2)c(C)n1C	Casp6 inh 48 (no result: RAD54 inh)
O=C(O)C(c1ccccc1)N1C(=O)/C(=C\c2ccc(-c3ccccc3Cl)o2)SC1=S (stereo not given)	Casp6 inh 86
COc1cc2c(cc1OC)C(c1ccccc1)N(C(=O)c1cccc(S(C)(=O)=O)c1)CC2 (stereo not given)	N-glyco inh 66.9 (no result: RAD54 inh)
NC(=O)CC(NC(=O)Cc1ccc(Br)cc1)c1ccc(NC2CCC2)c([N+](=O)[O-])c1 (stereo not given)	N-glyco inh 39.5 (no result: NSD2 HMT inh)
O=C(Nc1ccc(O)cc1)c1ccccc1OCc1ccccc1	none
O=C1/C(=C/c2ccco2)SC(=S)N1CC1CCCO1 (stereo not given)	Casp6 inh 61
CN(C)C(=O)C[C@H]1CC[C@@H]2[C@H](COC[C@H](O)CN2CC2CCCC2)O1	none (no result: NSD2 HMT inh, N-glyco inh)
O=c1cc(-c2ccc(O)cc2)oc2c(-c3c(O)cc(O)c4c(=O)cc(-c5ccc(O)cc5)oc34)c(O)cc(O)c12	none (no result: NSD2 HMT inh)
Cc1ccc(S(=O)(=O)N2[C@@H](c3ccc(C(C)(C)C)cc3)C(C(=O)O)=CC[C@H]2c2ccc(Cl)cc2)cc1	none (no result: NSD2 HMT inh)
O=[N+]([O-])c1cc2oc3c(c2c(C=NCc2ccncc2)c1O)CCCC3	NSD2 HMT inh 64.7 (no result: Casp6 inh, RAD52 inh, RAD54 inh)
Cn1c(=O)c2[nH]c(NN=Cc3ccc(F)cc3)nc2n(C)c1=O	none
O=C(O)CCC(=O)N1N=C(c2ccco2)CC1c1ccco1 (stereo not given)	Casp6 inh 41
O=C(O)c1ccccc1/C=N/NC(=O)c1cc(-c2ccco2)nc2ccccc12	Casp6 inh 61
O=C(O)c1cc(N2N=C(C(F)(F)F)/C(=C/C=C/c3ccco3)C2=O)ccc1Cl	Casp6 inh 95.4 (no result: NSD2 HMT inh, RAD54 inh)
COc1cccc(S(=O)(=O)N2C[C@@H]3N[C@H](C2)C3c2ccc(/C=C/c3ccccc3)cc2)c1 (stereo not given in full)	RAD52 inh 58! (no result: NSD2 HMT inh, N-glyco inh, RAD54 inh)
CCNc1nc(-c2cc(C)n(Cc3ccco3)c2C)cs1	Casp6 inh 50.6 (no result: RAD54 inh)
COCc1cn(CC[C@H]2CC[C@H](NC(=O)Nc3ccc(C(F)(F)F)cc3)[C@@H](CO)O2)nn1	none (no result: NSD2 HMT inh, N-glyco inh)
CC(Nc1nc(-c2ccccc2O)nc2ccccc12)c1ccccc1 (stereo not given)	N-glyco inh 29 (no result: NSD2 HMT inh)
C[n+]1cccc(C2C(C#N)=C(N)Oc3c2ccc2ccccc32)c1 (stereo not given)	none
O=C(c1cccc(F)c1)N1CC2(C1)[C@H](c1ccccc1)[C@@H](CO)N2C(=O)C1CCCC1	none (no result: NSD2 HMT inh, N-glyco inh, RAD54 inh)
O=C(CCCN1C(=O)/C(=C/c2ccco2)SC1=S)Nc1ccccc1C(=O)O	Casp6 inh 62 (no result: NSD2 HMT inh, RAD54 inh)
CCOC(=O)c1ccc(Nc2nc(N)c3cc(OC)c(OC)cc3n2)cc1	RAD54 inh inconclusive (no result: Casp6 inh, RAD52 inh)
CO[C@@H]1CN(C)C(=O)c2cc(NS(=O)(=O)CC(F)(F)F)ccc2OC[C@@H](C)N(CCC(F)(F)F)C[C@H]1C	none (no result: NSD2 HMT inh, N-glyco inh)
CN1CCN(NC(=O)Nc2ccc(F)cc2)CC1	Casp6 inh 48 (no result: NSD2 HMT inh)
COc1ccc(S(=O)(=O)NCc2ccc3c(c2)OCO3)cc1C	none
CCCCOCCCNC(=O)C[C@@H]1C[C@@]2(C(=O)OCC)CCC=C2N(Cc2ccco2)C1=O	Casp6 inh 49 (no result: NSD2 HMT inh, N-glyco inh, RAD54 inh)
CCN1CCN(C2=C(NS(=O)(=O)c3ccc(Br)cc3)C(=O)c3ccccc3C2=O)CC1	Casp6 inh 68, NSD2 HMT inh 90
COc1ccccc1NC(=O)N1C[C@@H](C)[C@H](OC)CN(C)C(=O)c2ccc(NC(=O)c3ccccn3)cc2OC[C@H]1C	none (no result: RAD52 inh, NSD2 HMT inh, N-glyco inh)
CCCNC(=O)N1C[C@@H](C)[C@H](OC)CN(C)C(=O)c2ccc(NS(=O)(=O)CC(F)(F)F)cc2OC[C@@H]1C	none (no result: Casp6 inh, NSD2 HMT inh, N-glyco inh)
O=C1CCC(=O)c2ccc3c4c(ccc1c24)CC3	Casp6 inh 92.3
CCN(CC)CCN(C(=O)c1ccc(C(=O)c2ccccc2)cc1)c1nc2cc3c(cc2s1)OCO3	none
C[C@@H](NC(=O)C[C@@H]1CC[C@@H](NC(=O)C2CC2)[C@@H](CO)O1)c1ccccc1	none (no result: NSD2 HMT inh, N-glyco inh)
COc1cc(/C=N/NC(=O)c2cccs2)ccc1OCc1ccccc1	none (no result: Casp6 inh, RAD52 inh)
COc1cc(C2C(C#N)=C(N)Oc3cc(O)ccc32)cc(OC)c1OC (stereo not given)	N-glyco inh 46 (no result: Casp6 inh, RAD52 inh)
COc1cc(/C=C2/C(=O)NN(c3ccc(Cl)cc3)C2=O)cc(Br)c1O	Casp6 inh 80.9
